Hits are enriched below; roughly 1.4% of the tested compounds scored in any of these assays.
EPAC1 ag – qHTS for Agonist of cAMP-regulated guanine nucleotide exchange factor 3 (EPAC1): primary screen; Rap guanine nucleotide exchange factor 3 (Homo sapiens), O95398; 0.073% of 360,000 active; Potency, µM (series often up to 154 µM), for the others: at the highest dose activation, most hits filed as activators; EPAC1 agonist qHTS, biochemical assay; response scale: 100% = response to 6.5 mM cAMP; note: potency is the fitted concentration of half-maximal effect; nearly all actives have a fitted effect of over 60% in size
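Compounds were pinned as a concentration titration into mixtures of EPAC1 (100 nM), BODIPY-GDP-loaded Rap1B (250 nM) and GDP (50 uM). After 5 min at room temperature, fluorescence was followed for 30 min; activity was scaled to 6.5 mM cAMP.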
KCNH2 3.1 block – qHTS for Inhibitors of KCHN2 3.1: Mutant qHTS | Potassium voltage-gated channel subfamily H member 2, brain isoform KCNH2 3.1 (human) | activity change, % (tested at about 1.8 µM) | 0.95% of 340,000 active | U2OS KCNH2 3.1, thallium flux FluxOr; hits give low values | AID 720553, 2013;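 active = maximum activity change below -70%; inconclusive = maximum activity change from -70% to -50%; inactive = maximum activity change above -50%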;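 note: thallium influx rate constant from kinetic fluorescence after stimulation buffer; % is set by controls: 0 for no effect and ±100 for the full control effect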
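Normalized rate constant (relative to positive and negative DMSO controls) derived from a 2 min kinetic fluorescence read after stimulation; U2OS cells expressing the 3.1 isoform via virus at 1.77 x 10^8 /mL.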
EPAC2 agonist – qHTS for Agonist of cAMP-regulated guanine nucleotide exchange factor 4 (EPAC2): primary screen. EPAC2 activation, biochemical qHTS; response scale: 100% = 6.5 mM cAMP response. Potency, µM (series often up to 154 µM), for the others: at the top dose activation, most hits filed as activators. 0.079% of 360,000 active. AID 720711, 2013; note: potency is the fitted concentration of half-maximal effect; nearly all actives have a fitted effect of over 50% in size
Target sequence (Q8WZA2 whole entry, looked up): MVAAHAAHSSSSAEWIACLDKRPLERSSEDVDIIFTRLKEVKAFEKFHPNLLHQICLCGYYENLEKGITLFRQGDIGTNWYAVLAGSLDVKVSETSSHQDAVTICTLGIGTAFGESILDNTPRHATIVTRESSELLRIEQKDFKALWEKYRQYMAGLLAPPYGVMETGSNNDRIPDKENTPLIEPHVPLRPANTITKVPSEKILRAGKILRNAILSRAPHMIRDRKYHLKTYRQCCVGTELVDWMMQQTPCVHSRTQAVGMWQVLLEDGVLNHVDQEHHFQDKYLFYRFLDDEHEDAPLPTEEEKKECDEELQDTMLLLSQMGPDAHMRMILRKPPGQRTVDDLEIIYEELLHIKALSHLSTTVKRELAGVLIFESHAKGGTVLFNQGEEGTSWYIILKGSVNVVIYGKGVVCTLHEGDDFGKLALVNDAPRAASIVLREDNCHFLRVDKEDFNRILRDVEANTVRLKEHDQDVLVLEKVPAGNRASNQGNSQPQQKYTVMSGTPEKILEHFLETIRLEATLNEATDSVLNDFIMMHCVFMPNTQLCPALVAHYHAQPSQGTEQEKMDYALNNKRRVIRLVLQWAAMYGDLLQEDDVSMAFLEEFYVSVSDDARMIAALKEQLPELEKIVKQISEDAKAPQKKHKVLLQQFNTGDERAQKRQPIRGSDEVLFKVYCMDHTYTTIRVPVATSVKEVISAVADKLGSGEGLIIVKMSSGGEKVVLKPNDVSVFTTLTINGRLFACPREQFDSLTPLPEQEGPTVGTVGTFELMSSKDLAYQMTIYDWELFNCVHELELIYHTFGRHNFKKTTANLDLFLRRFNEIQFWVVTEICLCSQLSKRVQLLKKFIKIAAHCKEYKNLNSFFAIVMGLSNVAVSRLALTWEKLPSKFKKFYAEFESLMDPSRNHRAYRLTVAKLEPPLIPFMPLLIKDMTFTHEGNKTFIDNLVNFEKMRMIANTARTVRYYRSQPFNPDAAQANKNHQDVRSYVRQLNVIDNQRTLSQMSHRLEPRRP
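qHTS, titration series. 100 nM EPAC2 / 250 nM Rap1B-BODIPY-GDP / 50 uM GDP; RT; ex 480/em 540 nm, 5-min reads to 30 min. Norm. to 6.5 mM cAMP = activation.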
hERG WT inh – qHTS for Inhibitors of KCHN2 3.1: Wildtype qHTS | Voltage-gated inwardly rectifying potassium channel KCNH2 (Homo sapiens), Q12809 | U2OS, BacMam KCNH2, thallium flux FluxOr; hits give low values | activity change, % at 1.84 µM | 0.37% of 340,000 active | AID 720551, 2013;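 active = maximum activity change below -70%; inconclusive = maximum activity change between -70% and -50%; inactive = maximum activity change above -50%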; note: % is set by controls: 0 for no effect and ±100 for the full control effect
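U2OS cells transduced with wild-type KCNH2 virus are loaded with FluxOr dye for 45 min, and thallium flux is measured in kinetic reads before and after stimulation buffer. Rate constants are normalized to DMSO controls.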
EPAC2 antag – qHTS for Antagonist of cAMP-regulated guanine nucleotide exchange factor 2 (EPAC2): primary screen. EPAC2 GEF exchange of Rap1B-BODIPY-GDP, fluorescence. Potency, µM (titrated, usually from 114 µM), inactives show at the highest dose activity, negative = inhibition, most hits filed as inhibitors. 0.18% of 360,000 active. AID 720708, 2013; note: potency is the fitted concentration of half-maximal effect; % is set by controls: 0 for no effect and ±100 for the full control effect; nearly all actives have a fitted effect of over 45% in size
EPAC1 antagonist – qHTS for Antagonist of cAMP-regulated guanine nucleotide exchange factor 3 (EPAC1): primary screen | Rap guanine nucleotide exchange factor 3 (Homo sapiens), O95398 | EPAC1 GEF assay, Rap1b-BODIPY-GDP exchange fluorescence | Potency, µM (top dose mostly 115 µM), without a hit: at the top dose activity change, negative = inhibition, hits mostly inhibitors | 0.14% of 360,000 active;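 note: potency is the fitted concentration of half-maximal effect; plate controls were vehicle for no effect and positive control for full effect; nearly all actives have a fitted effect of over 50% in size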
* marks the source's active call; other numbers are inactive results; i = inactive; ? = inconclusive; / = no result shown; [ ] = another dose, or the depositor's remark. Unless noted, calls come from the whole dose curve; as a rule, active = well fitted curve in the direction sought with a large enough effect; inconclusive = small, poorly fitted or top-dose-only effect, or another doubt; inactive = no such curve, though single readings can be large; an effect the other way counts as inactive or inconclusive.

SMILES | EPAC1 ag | KCNH2 3.1 block | EPAC2 agonist | hERG WT inh | EPAC2 antag | EPAC1 antagonist
CCCNC(=O)C(Cc1ccccc1C)NC(=O)c1ccc(C#N)cc1 (stereo not given) | -16% | -10 | -10% | -9 | 3% | -3%
O=C(c1ccc(Cl)cc1)N1CCC(O)(CSc2ccc(Cl)cc2)CC1 | 20% | -89* | -1% | -28 | -8% | -10%
Cc1ccc(OCc2nc3ccccc3n2C(C(=O)NC(C)(C)C)c2ccncc2)cc1 (stereo not given) | 4% | / | 10% | / | 0% | 8%
COc1ccccc1-c1cn[nH]c1-c1ccc(O)cc1O | 3% | -116* | -2% | -7 | -11% | 2%
COC(=O)N/N=C/c1cn(CC(C)COc2ccccc2)c2ccccc12 (stereo not given) | 9% | 8 | 10% | 1 | ? | -21%
COc1ccc(OC)c(NC(=O)C(C)Oc2ccc(Br)cc2)c1 (stereo not given) | 2% | -5 | 5% | -3 | 13µM* | -4%
CO/N=C/c1ccc(N2CCN(C(=O)c3ccc(Cl)cc3Cl)CC2)c([N+](=O)[O-])c1 | 14% | -109* | 9% | -12 | -3% | -11%
COc1cc(NC(=O)c2ccccc2F)ccc1NC(=O)c1cc2ccccc2o1 | 5% | -71* | -1% | 0 | -4% | -1%
CCCN1C(=O)/C(=C\C=C2/Sc3ccccc3N2CCO)SC1=S | 10% | -81* | -1% | -21 | -13% | -3%
O=C(COC(=O)C1CC1)Nc1ccccc1Sc1ccccc1 | 11% | 4 | 14% | -4 | 56µM* | -12%
OCCC1CN(Cc2cccc(-n3cccn3)c2)CCN1Cc1ccccc1 (stereo not given) | 0% | -13 | -8% | 12 | -1% | 10%
COc1cccc2c1NC(C(=O)O)C1CC=CC21 (stereo not given) | 1% | 21 | 4% | -13 | 15% | ?
O=C1NC[C@H](CCCCN2CCN(CC3CCCCC3)C(=O)C2=O)N(CCc2ccccc2)C1=O | 3% | / | 1% | / | -1% | 1%
CCOc1cc(/C=C/C(=O)N(CC)CC(=O)NCc2cccs2)cc(Cl)c1OC | 10% | -25 | 14% | -9 | -10% | 7%
CN(CC1CCCN(CCc2ccc(Cl)cc2)C1)C(=O)C(=O)c1ccco1 (stereo not given) | 12% | -89* | 5% | -23 | 0% | -2%
Cc1ccc(N2C(=O)C(O)(C(F)(F)F)C3=C2CC(C)(C)CC3=O)cc1 (stereo not given) | -10% | 1 | -1% | 5 | 17% | -6%
CSC1=NSC2=NC(=O)/C(=C\c3coc4ccccc4c3=O)C(=N)N12 | 63µM* | 14 | ? | -4 | 84% | 53%
Cc1cccc(C)c1OCc1cc(C(=O)NC2CCC2)no1 | -5% | -94* | -1% | 13 | 1% | -4%
C/C=C(\C)C(=O)NCCN1C2=NC[C@H](Cc3ccccc3)N2C[C@@H]1Cc1ccc(OC)cc1 | -19% | -83* | 2% | -26 | 4% | 13%
O=C(Nc1ccccc1N1CCN(C(=O)c2ccccc2)CC1)c1cccc(Cl)c1 | 2% | -29 | 11% | 6 | -7% | 3%
C=CCn1c(SCCOc2ccc(OC)cc2)nnc1C(C)NC(=O)Cc1ccc(OC)cc1 (stereo not given) | 20% | -101* | -1% | 6 | -5% | 0%
Cc1ccc(S(=O)(=O)N2CC3C(=O)C[C@@H](c4ccccc4)N(S(=O)(=O)c4cccc(Cl)c4)C3CC2c2ccccc2)cc1 (stereo not given in full) | -20% | / | 14% | / | 1% | -3%
CC/C(=N\NC(=O)CNC(=O)/C=C/c1ccc(OC)cc1)c1ccccc1 | 10% | 25 | 10% | -136* | -7% | 3%
C/C=C/C(=O)Nc1cccc(C2=NOC3(C2)C[C@@H](C(N)=O)N(C(=O)c2cc([N+](=O)[O-])cc([N+](=O)[O-])c2C)C3)c1 (stereo not given in full) | -3% | -84* | 11% | 3 | 12% | -5%
O=C(Nc1ccc(N2CCN(C(=O)c3ccc(Cl)cc3)CC2)cc1)c1ccc2c(c1)OCCO2 | 4% | -79* | 9% | 1 | -4% | -4%
SMILES | EPAC1 ag | KCNH2 3.1 block | EPAC2 agonist | hERG WT inh | EPAC2 antag | EPAC1 antagonist
CC(C)(C)c1ccc(OCCCCCCN2CCNCC2)cc1 | 4% | -30 | 16% | 11 | 2% | 8%
CCCCc1ccc(/C(C)=N/Nc2cc(N3CCOCC3)nc(C)n2)cc1 | -8% | -82* | -12% | 8 | -7% | -18%
O=C(N/N=C\c1ccc(COc2ccc([N+](=O)[O-])cc2)o1)c1ccc(Cl)cc1 | 8% | -77* | 5% | ? | -1% | -2%
CC(/C=N\NC(=O)CN1CCN(S(=O)(=O)c2ccc(C)cc2)CC1)=C\c1ccccc1 | 5% | -84* | -3% | -8 | -12% | -13%
COc1cccc(CC2(CO)CCCN(C/C=C/c3ccccc3OC)C2)c1 (stereo not given) | 7% | -86* | 5% | -71* | -18% | -3%
C=CCNCCCCOc1ccc(OCc2ccccc2)cc1 | -4% | ? | 4% | / | 1%[57.1 µM] | -9%
CCN1CCN(c2ccc(NC(=O)c3ccc(Br)o3)cc2)CC1 | -12% | 18 | 6% | 24 | 2% | -8%
CC1=C(C(=O)N(C)C)CC(CC(=O)NCc2cccc3ccccc23)C(=O)N1CCCN1CCCC1=O (stereo not given) | 12% | -11 | 12% | -18 | -7% | 10%
CCN(CC)c1ccc(/C=C(\C#N)C(N)=O)cc1 | 4% | 1 | -3% | -1 | -15% | 2%
Cc1c(C)n(C)c2ccc(C(=O)NCCCN3CCCC3)cc12 | -1% | -97* | 2% | 8 | 4% | -10%
COc1cccc(C2c3[nH]c4ccccc4c3C[C@H]3C(=O)N(CCCOC(C)C)CC(=O)N23)c1 (stereo not given in full) | -3% | -156* | -5% | 4 | -11% | -22%
CCOc1ccccc1NC(=O)Nc1ccc2c(c1)OCO2 | -6% | -1 | 10% | 0 | -5% | -3%
O=C(NCc1ccco1)C1CCN(c2nc3ccccc3n2Cc2ccc(F)cc2)CC1 | 4% | -104* | 11% | -152* | -18% | -12%

Source: PubChem BioAssay (National Center for Advancing Translational Sciences (NCATS))
